Calls of active or inactive are those of the source. How the source made its calls: active means hit-call score of the fitted dose curve at least 0.9, where 1 is the maximum; inactive means score below 0.9.
Assays:
[1] = ATG_M_61_CIS: Attagene CIS-FACTORIAL HepG2 Assay for M61 Transcription Factor (Internal Marker) (AID 2282937); details: HepG2 Attagene CIS-FACTORIAL M61 internal marker reporter; actives raise or lower the signal
How it was run: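 This endpoint serves as an internal background control within a multiplexed HepG2 cis-reporter panel. Cells are exposed for 24 h; reporter mRNA is amplified, fluorescently labelled and sized by capillary electrophoresis, with DMSO as negative control.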

[2] = ATG_EGR_CIS: Attagene CIS-FACTORIAL HepG2 Assay for human Early Growth Response 1 (EGR1) (AID 2282938); details: HepG2 Attagene CIS-FACTORIAL EGR reporter mRNA; actives raise or lower the signal
How it was run: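 HepG2, transient MRTU transfection (cis promoters), 24 h compound. RNA → RT (oligo-dT) → PCR → 6-FAM labelling → HpaI cut → CE fluorescence. Bidirectional fit, DMSO baseline.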

[3] = ATG_M_19_CIS: Attagene CIS-FACTORIAL HepG2 Assay for M19 Transcription Factor (Internal Marker) (AID 2282939); details: HepG2 Attagene CIS-FACTORIAL M19 internal marker reporter; actives raise or lower the signal
How it was run: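 HepG2 cells transiently transfected with cis-regulated multiple reporter transcription units were dosed for 24 h; reporter mRNA was quantified by RT-PCR, 6-FAM primer-extension labelling, HpaI digestion and capillary electrophoresis, with bidirectional fitting against DMSO baseline.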

[4] = ATG_ERE_CIS: Attagene CIS-FACTORIAL HepG2 Assay for Estrogen Response Element (ERE) (AID 2282940); details: HepG2 ERE cis-reporter, Attagene RNA transcript; actives raise or lower the signal
How it was run: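 HepG2 cells transiently transfected with cis-promoter-driven multiplexed reporter transcription units report endogenous TF activity. After 24 h compound exposure, reporter mRNA is quantified by RT-PCR with capillary electrophoresis fluorescence; bidirectional fitting versus DMSO baseline.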

[5] = ATG_Ets_CIS: Attagene CIS-FACTORIAL HepG2 Assay for human Erythroblast Transformation Specific (ETS) (AID 2282941); details: HepG2 ETS cis-reporter transcription, actives raise or lower the signal
How it was run: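 After transient cis-reporter transfection, HepG2 cells receive test chemical for 24 h. Reporter mRNA levels, measured by RT-PCR and capillary electrophoresis fluorescence, are analysed bidirectionally relative to the DMSO baseline.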

[6] = target: Hepatocyte nuclear factor 3-beta (Homo sapiens) (UniProt Q9Y261); assay: ATG_FoxA2_CIS: Attagene CIS-FACTORIAL HepG2 Assay for human Forkhead box A2 (FOXA2) (AID 2282942); details: HepG2 cis-reporter transcription factor activity, 24 h; actives raise or lower the signal
How it was run: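 Cells: HepG2, transient multiplex reporter transfection. Exposure 24 h. Detection: reporter-specific RT-PCR, fluorescent labelling, restriction digest, capillary electrophoresis. Analysis: bidirectional curve fit, DMSO as negative control.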

[7] = ATG_GATA_CIS: Attagene CIS-FACTORIAL HepG2 Assay for human GATA Binding Protein (AID 2282944); details: HepG2 GATA cis-element reporter, Attagene multiplex mRNA; actives raise or lower the signal
How it was run: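 HepG2 cells transiently transfected with multiplexed cis-element reporter units reflecting endogenous transcription factor activity; reporter mRNA measured after 24 h dosing by RT-PCR, 6-FAM labeling, HpaI digestion and capillary electrophoresis. Bidirectional fitting versus DMSO baseline.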

[8] = ATG_GLI_CIS: Attagene CIS-FACTORIAL HepG2 Assay for human Zinc Finger Protein GLI1 (AID 2282945); details: HepG2, Attagene cis-factorial reporter mRNA, GLI element; actives raise or lower the signal
How it was run: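 Bidirectional curve fits relative to DMSO, using reporter mRNA levels from RT-PCR plus capillary electrophoresis. Cells were HepG2 transiently carrying cis-regulated reporter constructs, harvested 24 h after dosing.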

[9] = ATG_GRE_CIS: Attagene CIS-FACTORIAL HepG2 Assay for human Glucocorticoid Response Elements (GRE) (AID 2282947); details: HepG2 GRE cis-reporter, Attagene multiplex mRNA; actives raise or lower the signal
How it was run: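 Assay uses human hepatoma HepG2 cells transfected with cis-promoter reporter units, exposed 24 h. mRNA from reporters detected by RT-PCR plus capillary electrophoresis; DMSO serves as negative control and baseline.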

[10] = ATG_ISRE_CIS: Attagene CIS-FACTORIAL HepG2 Assay for human Interferon Regulatory Factor 1 (IRF1) binding to an Interferon-Stimulated Response Element (ISRE) (AID 2282948); details: HepG2 ISRE cis-reporter (Attagene), mRNA transcription readout; actives raise or lower the signal
How it was run: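 Quantitation relies on labelled RT-PCR fragments separated by capillary electrophoresis. Human HepG2 cells bearing cis-promoter reporter constructs were treated 24 h; DMSO served as baseline for bidirectional fitting.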

[11] = ATG_M_32_CIS: Attagene CIS-FACTORIAL HepG2 Assay for M32 Transcription Factor (Internal Marker) (AID 2282949); details: HepG2 Attagene cis-factorial M32 reporter, mRNA; actives raise or lower the signal;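 further: background control marker of the multiplexed CIS panel rather than a real target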
How it was run: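 Following 24 h chemical exposure of HepG2 cells transiently expressing cis-promoter reporter constructs, reporter transcript levels were determined by RT-PCR with fluorescent labelling and capillary electrophoresis, then fitted bidirectionally against DMSO.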

[12] = ATG_M_06_CIS: Attagene CIS-FACTORIAL HepG2 Assay for M06 Transcription Factor (Internal Marker) (AID 2282950); details: HepG2 Attagene CIS-FACTORIAL M06 internal marker reporter; actives raise or lower the signal
How it was run: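 HepG2 cells transiently transfected with cis-regulated multiple reporter transcription units were exposed to chemical for 24 h; reporter mRNA was quantified by RT-PCR, 6-FAM primer labelling, HpaI digestion and capillary electrophoresis, fitted bidirectionally against DMSO.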

[13] = target: Hepatocyte nuclear factor 6 (Homo sapiens) (UniProt Q9UBC0); assay: ATG_HNF6_CIS: Attagene CIS-FACTORIAL HepG2 Assay for human Hepatocyte Nuclear Factor 6 (HNF6) (AID 2282952); details: HepG2 Attagene cis-factorial HNF6 reporter transcription; actives raise or lower the signal
How it was run: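 Reporter mRNA induction or loss in HepG2 after 24 h exposure; transient cis-MRTU transfection; fragments quantified by capillary electrophoresis; bidirectional analysis, DMSO as negative control.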

[14] = target: Heat shock factor protein 1 (Homo sapiens) (UniProt Q00613); assay: ATG_HSE_CIS: Attagene CIS-FACTORIAL HepG2 Assay for human Heat Shock Transcription Factor 1 (HSE) (AID 2282953); details: HepG2 HSE cis-reporter, Attagene RNA transcription; actives raise or lower the signal
How it was run: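 HepG2 cells transiently transfected with multiple reporter transcription units under cis-regulatory promoter control, measuring endogenous transcription factor activity. After 24 h chemical exposure, reporter mRNA quantified by RT-PCR, fluorescent labelling, HpaI digestion and capillary electrophoresis; bidirectional fit versus DMSO.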

[15] = ATG_MRE_CIS: Attagene CIS-FACTORIAL HepG2 Assay for human Metal Responsive Element (MRE) (AID 2282954); details: HepG2 MRE cis-reporter transcription, Attagene multiplex; actives raise or lower the signal
How it was run: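 After a 24 h chemical exposure, transiently transfected HepG2 cells yield RNA whose reporter sequences are amplified, FAM-labelled and sized by capillary electrophoresis. Curves are fitted bidirectionally relative to DMSO.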

[16] = ATG_PBREM_CIS: Attagene CIS-FACTORIAL HepG2 Assay for human Phenobarbital-responsive Enhancer Module (PBREM) (AID 2282955); details: HepG2 PBREM cis-reporter, Attagene multiplexed transcription; actives raise or lower the signal
How it was run: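 HepG2, transient MRTU transfection, 24 h dosing; RNA → oligo(dT) RT → PCR → 6-FAM extension → HpaI → CE. Bidirectional fit vs DMSO.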

[17] = ATG_E_Box_CIS: Attagene CIS-FACTORIAL HepG2 Assay for human Enhancer Box (E-box) (AID 2282936); details: HepG2 E-box cis-reporter transcription, actives raise or lower the signal
How it was run: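 DMSO served as negative control and baseline for bidirectional fitting. Human hepatoma HepG2 cells, transiently transfected with cis-reporter constructs, were dosed 24 h; reporter mRNA read by RT-PCR and capillary electrophoresis.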

[18] = ATG_FoxO_CIS: Attagene CIS-FACTORIAL HepG2 Assay for human Forkhead box O (FoxO) (AID 2282943); details: HepG2 Attagene cis-reporter, FoxO element, mRNA; actives raise or lower the signal
How it was run: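 HepG2, transient MRTU transfection (cis element, endogenous TFs). Dose 24 h. TriZol RNA → oligo(dT) RT → PCR → 6-FAM primer extension → HpaI cut → CE. Gain/loss vs DMSO.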

[19] = target: Hypoxia-inducible factor 1-alpha (Homo sapiens) (UniProt Q16665); assay: ATG_HIF1a_CIS: Attagene CIS-FACTORIAL HepG2 Assay for human Hypoxia Inducible Factor 1 (HIF1A) (AID 2282951); details: HepG2 Attagene cis-factorial HIF1a reporter transcription; actives raise or lower the signal
How it was run: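 HepG2, transient cis-reporter library, 24 h dosing. RNA → RT (oligo dT) → PCR → 6-FAM primer extension → HpaI → CE. Bidirectional curve fit vs DMSO.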

[20] = target: Bile acid receptor (Homo sapiens) (UniProt Q96RI1); assay: ATG_IR1_CIS: Attagene CIS-FACTORIAL HepG2 Assay for human Nuclear Receptor Subfamily 1 Group H Member 4 (NR1H4), IR1 submotif (AID 2282946); details: IR1 reporter transcription, actives raise or lower the signal
How it was run: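 Cells (human HepG2) carry transiently transfected cis-promoter reporter transcription units. Compounds are incubated 24 h, total RNA is reverse-transcribed and amplified, and labelled fragments are resolved by capillary electrophoresis. Curves use DMSO as baseline.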

Measured: AC50

Chain of Hepatocyte nuclear factor 3-beta (Homo sapiens) (Q9Y261 whole entry, looked up): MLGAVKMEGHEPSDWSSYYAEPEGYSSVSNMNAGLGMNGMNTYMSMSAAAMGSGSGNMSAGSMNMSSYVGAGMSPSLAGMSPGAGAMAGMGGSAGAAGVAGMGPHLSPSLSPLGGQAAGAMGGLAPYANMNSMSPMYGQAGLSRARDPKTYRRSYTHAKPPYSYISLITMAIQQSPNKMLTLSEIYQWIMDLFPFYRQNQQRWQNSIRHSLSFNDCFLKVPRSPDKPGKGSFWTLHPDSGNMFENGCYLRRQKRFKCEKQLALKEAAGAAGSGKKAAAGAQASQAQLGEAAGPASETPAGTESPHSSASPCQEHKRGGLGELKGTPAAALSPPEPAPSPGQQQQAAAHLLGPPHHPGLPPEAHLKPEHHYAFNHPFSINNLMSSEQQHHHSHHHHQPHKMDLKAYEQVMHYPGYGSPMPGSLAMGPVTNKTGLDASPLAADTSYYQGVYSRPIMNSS
Chain of Bile acid receptor (Homo sapiens) (Q96RI1 whole entry, looked up, the tested form may be a part): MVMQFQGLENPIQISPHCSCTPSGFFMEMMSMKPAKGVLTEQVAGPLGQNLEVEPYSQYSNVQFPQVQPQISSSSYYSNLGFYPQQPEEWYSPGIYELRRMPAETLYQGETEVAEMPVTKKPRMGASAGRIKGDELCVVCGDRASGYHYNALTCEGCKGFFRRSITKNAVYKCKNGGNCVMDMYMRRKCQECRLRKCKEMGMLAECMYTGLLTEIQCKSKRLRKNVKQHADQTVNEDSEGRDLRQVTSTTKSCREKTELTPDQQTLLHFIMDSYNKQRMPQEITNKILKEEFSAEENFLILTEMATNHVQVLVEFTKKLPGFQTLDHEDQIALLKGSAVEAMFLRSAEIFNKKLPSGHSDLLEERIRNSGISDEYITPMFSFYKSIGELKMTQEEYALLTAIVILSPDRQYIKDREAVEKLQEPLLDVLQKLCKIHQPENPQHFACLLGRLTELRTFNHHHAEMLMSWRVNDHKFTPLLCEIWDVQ
Chain of Hypoxia-inducible factor 1-alpha (Homo sapiens) (Q16665 whole entry, looked up): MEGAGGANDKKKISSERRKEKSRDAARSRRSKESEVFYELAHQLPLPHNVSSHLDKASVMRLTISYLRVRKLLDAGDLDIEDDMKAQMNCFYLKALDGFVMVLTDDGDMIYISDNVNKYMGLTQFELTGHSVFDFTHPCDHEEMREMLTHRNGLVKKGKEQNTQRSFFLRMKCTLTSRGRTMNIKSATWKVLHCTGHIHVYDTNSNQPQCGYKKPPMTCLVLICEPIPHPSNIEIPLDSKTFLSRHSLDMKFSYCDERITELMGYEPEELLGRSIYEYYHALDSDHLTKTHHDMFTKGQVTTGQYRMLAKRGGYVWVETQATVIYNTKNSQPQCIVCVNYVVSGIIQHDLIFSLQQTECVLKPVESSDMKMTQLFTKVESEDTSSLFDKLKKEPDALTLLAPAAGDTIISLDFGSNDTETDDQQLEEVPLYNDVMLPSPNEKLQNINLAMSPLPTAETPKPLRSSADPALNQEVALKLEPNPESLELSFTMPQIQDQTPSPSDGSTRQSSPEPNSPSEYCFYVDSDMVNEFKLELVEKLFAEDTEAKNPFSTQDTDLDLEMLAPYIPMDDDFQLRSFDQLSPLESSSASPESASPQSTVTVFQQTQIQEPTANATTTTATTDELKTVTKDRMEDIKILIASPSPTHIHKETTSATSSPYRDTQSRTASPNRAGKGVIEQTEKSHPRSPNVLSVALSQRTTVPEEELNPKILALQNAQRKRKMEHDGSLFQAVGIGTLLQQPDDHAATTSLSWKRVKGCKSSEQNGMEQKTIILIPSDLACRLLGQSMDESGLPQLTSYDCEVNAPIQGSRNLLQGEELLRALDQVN
Chain of Hepatocyte nuclear factor 6 (Homo sapiens) (Q9UBC0 whole entry, looked up, the tested form may be a part): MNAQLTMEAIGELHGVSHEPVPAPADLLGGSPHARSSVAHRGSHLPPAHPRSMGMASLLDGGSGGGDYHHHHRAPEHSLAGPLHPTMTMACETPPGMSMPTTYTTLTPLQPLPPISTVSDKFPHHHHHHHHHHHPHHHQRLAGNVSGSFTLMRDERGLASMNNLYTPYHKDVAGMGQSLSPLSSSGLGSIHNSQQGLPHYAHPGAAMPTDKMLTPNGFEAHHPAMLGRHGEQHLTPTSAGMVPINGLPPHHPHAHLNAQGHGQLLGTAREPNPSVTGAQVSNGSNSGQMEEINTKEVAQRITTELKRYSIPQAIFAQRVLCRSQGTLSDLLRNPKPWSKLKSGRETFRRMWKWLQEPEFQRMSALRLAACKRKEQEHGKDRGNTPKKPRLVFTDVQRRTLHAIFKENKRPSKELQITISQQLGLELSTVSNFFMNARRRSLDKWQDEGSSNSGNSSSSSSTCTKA
Chain of Heat shock factor protein 1 (Homo sapiens) (Q00613 whole entry, looked up): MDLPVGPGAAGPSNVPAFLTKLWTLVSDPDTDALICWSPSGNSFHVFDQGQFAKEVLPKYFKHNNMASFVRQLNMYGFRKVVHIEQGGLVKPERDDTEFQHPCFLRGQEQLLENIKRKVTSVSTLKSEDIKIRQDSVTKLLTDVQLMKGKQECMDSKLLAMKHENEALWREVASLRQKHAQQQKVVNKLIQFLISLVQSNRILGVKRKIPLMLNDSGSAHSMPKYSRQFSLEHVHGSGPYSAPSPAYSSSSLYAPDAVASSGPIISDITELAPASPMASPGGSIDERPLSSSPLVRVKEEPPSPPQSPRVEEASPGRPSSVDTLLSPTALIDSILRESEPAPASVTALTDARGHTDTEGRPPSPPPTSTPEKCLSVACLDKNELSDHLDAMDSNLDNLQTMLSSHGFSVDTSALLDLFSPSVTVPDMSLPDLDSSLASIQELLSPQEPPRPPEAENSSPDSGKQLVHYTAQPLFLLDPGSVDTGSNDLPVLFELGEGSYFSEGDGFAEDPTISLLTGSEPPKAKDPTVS

CCn1nc(Cc2ccccc2)cc1C1CCN(C[C@H]2C[C@H](N(C)[C@@H](C(=O)O)C(C)C)C[C@@H]2c2cccc(F)c2)CC1
active: [2] 155 µM | [4] 5.55 µM | [10] 100 µM
not listed: [17] | [18] | [19] | [20]
inactive: all other assays above

Cn1c(=O)c2c(ncn2C)n(C)c1=O
not listed: [3] | [4] | [15] | [16] | [19] | [20]
inactive: all other assays above

CC(=O)OC[C@H]1O[C@@](COC(C)=O)(O[C@H]2O[C@H](COC(C)=O)[C@@H](OC(C)=O)[C@H](OC(C)=O)[C@H]2OC(C)=O)[C@@H](OC(C)=O)[C@@H]1OC(C)=O
not listed: [3] | [4] | [6] | [16] | [18] | [20]
inactive: all other assays above

CC(=O)c1ccc2c(c1)[C@H](NC(=O)c1ccc(F)cc1)[C@@H](O)C(C)(C)O2
not listed: [3] | [4] | [6] | [18] | [19] | [20]
inactive: all other assays above

CC1(C)C(=O)N(Br)C(=O)N1Br
not listed: [3] | [4] | [6] | [15] | [16]
inactive: all other assays above

C1N2CN3CN1CN(C2)C3
not listed: [3] | [4] | [6] | [9] | [16] | [19]
inactive: all other assays above

CC(C)CCCCCCOC(=O)c1ccc(C(=O)OCCCCCCC(C)C)c(C(=O)OCCCCCCC(C)C)c1
not listed: [3] | [4] | [9] | [19] | [20]
inactive: all other assays above

COc1ccc(-n2nc(C(F)F)cc2-c2ccc(S(C)=O)cc2)cc1 (stereo unspecified)
not listed: [6] | [14] | [15] | [16] | [17] | [20]
inactive: all other assays above

O=C1CCCCCN1
not listed: [3] | [4] | [9] | [16] | [18]
inactive: all other assays above

Cc1ccc(C)c(O)c1
not listed: [3] | [4] | [15] | [16] | [18] | [19]
inactive: all other assays above

CCCCCCCCO
not listed: [16] | [17] | [20]
inactive: all other assays above

O=C(OC[C@H]1O[C@@H](OC(=O)c2cc(O)c(O)c(OC(=O)c3cc(O)c(O)c(O)c3)c2)[C@H](OC(=O)c2cc(O)c(O)c(OC(=O)c3cc(O)c(O)c(O)c3)c2)[C@@H](OC(=O)c2cc(O)c(O)c(OC(=O)c3cc(O)c(O)c(O)c3)c2)[C@@H]1OC(=O)c1cc(O)c(O)c(OC(=O)c2cc(O)c(O)c(O)c2)c1)c1cc(O)c(O)c(OC(=O)c2cc(O)c(O)c(O)c2)c1
not listed: [3] | [4] | [6] | [15] | [16] | [18] | [19] | [20]
inactive: all other assays above

CCC(C)(C)C(=O)O[C@H]1C[C@@H](C)C=C2C=C[C@H](C)[C@H](CC[C@@H]3C[C@@H](O)CC(=O)O3)[C@H]21
active: [4] 6.94 µM
not listed: [3] | [6] | [15] | [16] | [19] | [20]
inactive: all other assays above

CC(O)CN(CCN(CC(C)O)CC(C)O)CC(C)O (stereo unspecified)
not listed: [3] | [4] | [15] | [19]
inactive: all other assays above

Cn1cnc([N+](=O)[O-])c1Sc1ncnc2nc[nH]c12
active: [4] 29 µM | [10] 63.3 µM
not listed: [14] | [15] | [16] | [17] | [19] | [20]
inactive: all other assays above

O=P(OC(CCl)CCl)(OC(CCl)CCl)OC(CCl)CCl
inactive: [1] | [4] | [7] | [11] | [12]
active: [2] 63.5 µM | [3] 149 µM | [5] 156 µM | [18] 169 µM | [8] 145 µM | [9] 153 µM | [10] 23.2 µM | [13] 153 µM | [14] 151 µM

CC(C)CCO
not listed: [9] | [15] | [16] | [17] | [18] | [20]
inactive: all other assays above
